In PubChem BioAssay (Tox21):
“And” between values parts separate entries of the source, which are not always exact repeats. Equal values may be shown once. Inconclusive results are not listed. Entries that show only a call come without a potency. The source made the active and inactive calls. Unless noted, calls follow the shape of the dose curve; as a rule, active = well fitted curve in the direction sought with a large enough effect in the repeat runs; inconclusive = weak or mixed curves; inactive = no such curve, though single readings can be large; an effect the other way counts as inactive or inconclusive.

Experiments:
[1] = target: Aryl hydrocarbon receptor (Homo sapiens) (UniProt P35869); test: qHTS assay to identify small molecule that activate the aryl hydrocarbon receptor (AhR) signaling pathway (AID 743085); conditions: HepG2 AhR-luc (HG2L7.5c1), luciferase, 24 h; series mostly up to 70.3 µM;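 also: HG2L7.5c1 human HepG2 liver cells with stably integrated DRE-driven firefly reporter; nearly all actives have a fitted effect of over 15% in size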
Method in brief: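 A multiplexed format paired cell viability (CellTiter-Fluor fluorescence) with AhR-dependent luciferase output (ONE-Glo luminescence) in the same wells of HepG2 DRE-luc cells after 24 h compound exposure at 37C.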

[2] = target: Peroxisome proliferator-activated receptor gamma (Homo sapiens) (UniProt P37231); test: qHTS assay to identify small molecule agonists of the peroxisome proliferator-activated receptor gamma (PPARg) signaling pathway (AID 743094; active = well fitted activation curve with a large enough effect in the signal ratio in the repeat runs, not every such curve was filed as active; the % refers to the signal ratio); conditions: HEK293H PPARg-UAS-bla, beta-lactamase FRET ratio, 17 h; series mostly up to 57 µM
Method in brief: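 Stably transfected HEK293H cells (GeneBLAzer PPARg UAS-bla) were incubated with test substances for 17 h at 37C after a 5 h pre-incubation; beta-lactamase activity was then detected by FRET substrate fluorescence.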

[3] = qHTS assay to identify small molecule antagonists of the peroxisome proliferator-activated receptor gamma (PPARg) signaling pathway - cell viability counter screen (AID 743194); conditions: PPARg-bla HEK293H viability, CellTiter-Glo luminescence, 17 h, co-treated with 50 nM rosiglitazone; series mostly up to 62.6 µM; also: nearly all actives have a fitted effect of over 55% in size; also: potency is read from the fitted curve at half-maximal effect
Method in brief: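 Viability was measured as CellTiter-Glo luminescence in GeneBLAzer PPARg UAS-bla HEK293H cells. These cells had been exposed 17 h at 37 C to compounds together with rosiglitazone at 50 nM final, with the beta-lactamase readout taken in the same wells.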

[4] = qHTS assay for small molecule activators of the heat shock response signaling pathway - cell viability counter screen (AID 743209); conditions: HSE-bla HeLa viability, CellTiter-Glo luminescence, 5 h; series mostly up to 62.6 µM; also: nearly all actives have a fitted effect of over 50% in size; also: potency is read from the fitted curve at half-maximal effect
Method in brief: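 Quantitative HTS format, Tox21 10K library. HeLa cells carrying an HSE-driven beta-lactamase reporter were treated 5 h at 37 C, then assessed for viability by CellTiter-Glo luminescence.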

[5] = target: Peroxisome proliferator-activated receptor delta (Homo sapiens) (UniProt Q03181); test: qHTS assay to identify small molecule agonists of the peroxisome proliferator-activated receptor delta (PPARd) signaling pathway (AID 743212; calls by dose curve); conditions: HEK293H PPARd-UAS-bla, beta-lactamase FRET ratio, 17 h; series mostly up to 62.6 µM
Method in brief: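 HEK293H PPARd-bla cells; 5 h preincubation 37 C/5% CO2; compound (DMSO) 37 C; LiveBLAzer B/G FRET substrate 2 h RT; fluorescence intensity.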

[6] = target: Peroxisome proliferator-activated receptor delta (Homo sapiens) (UniProt Q03181); test: qHTS assay to identify small molecule antagonists of the peroxisome proliferator-activated receptor delta (PPARd) signaling pathway (AID 743215; active = well fitted inhibition curve with a large enough effect in the signal ratio in the repeat runs, not every such curve was filed as active; the % refers to the signal ratio;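 also: cells stimulated with agonist L165041 at 300 nM final during compound exposure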); conditions: HEK293H PPARd-UAS-bla, beta-lactamase FRET ratio, antagonist, 17 h; series mostly up to 62 µM
Method in brief: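 Antagonist-mode beta-lactamase reporter screen: HEK293H cells with UAS-bla under PPARd control, stimulated by 300 nM L165041 (final) alongside test compound for 17 h at 37 C, then FRET fluorescence after 2 h substrate incubation.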

[7] = target: Bile acid receptor (Homo sapiens) (UniProt Q96RI1); test: qHTS assay to identify small molecule agonists of the farnesoid-X-receptor (FXR) signaling pathway (AID 743220; active = well fitted activation curve with a large enough effect in the signal ratio in the repeat runs, not every such curve was filed as active; the % refers to the signal ratio); conditions: HEK293T FXR-UAS-bla, beta-lactamase FRET ratio, 16 h; series mostly up to 62.6 µM
Method in brief: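 Beta-lactamase reporter under UAS control in GeneBLAzer FXR HEK 293T cells (5000/well) measured with LiveBLAzer FRET substrate after 2 h at room temperature. Compound exposure lasted 16 h at 37C.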

[8] = qHTS assay to identify small molecule antagonists of the farnesoid-X-receptor (FXR) signaling pathway - cell viability counter screen (AID 743221; active = well fitted cell-killing curve with a large enough effect in the repeat runs, not every such curve was filed as active; also: nearly all actives have a fitted effect of over 50% in size; also: potency is read from the fitted curve at half-maximal effect); conditions: FXR-bla HEK293T viability, CellTiter-Glo luminescence, 16 h; series mostly up to 62.6 µM
Method in brief: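 Cytotoxicity is taken from ATP luminescence (CellTiter-Glo, 30 min, room temperature) in FXR-bla HEK 293T cells previously incubated 16 h at 37 C with compound and chenodeoxycholic acid at 50 uM final.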

[9] = target: Vitamin D3 receptor (Homo sapiens) (UniProt P11473); test: qHTS assay to identify small molecule antagonists of the vitamin D receptor (VDR) signaling pathway (AID 743223; active = well fitted inhibition curve with a large enough effect in the signal ratio in the repeat runs, not every such curve was filed as active; the % refers to the signal ratio); conditions: VDR-UAS-bla HEK293T, beta-lactamase FRET ratio, 16 h; series mostly up to 61 µM
Method in brief: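 Quantitative HTS in VDR-bla reporter cells stimulated with 1alpha,25-dihydroxyvitamin D3, 3 nM final. Compound exposure 16 h, 37C, 5% CO2. Read-out: beta-lactamase FRET substrate fluorescence, 2 h RT.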

[10] = qHTS assay to identify small molecule agonists of the vitamin D receptor (VDR) signaling pathway - cell viability counter screen (AID 743224); conditions: VDR-bla HEK293T viability, CellTiter-Glo luminescence, 16 h; series mostly up to 62.6 µM; also: nearly all actives have a fitted effect of over 50% in size; also: potency is read from the fitted curve at half-maximal effect
Method in brief: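 VDR-bla cell line, quantitative HTS format; 16 h compound incubation (37C, 5% CO2); ATP-based CellTiter-Glo luminescence measured in the reporter assay wells.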

[11] = qHTS assay to identify small molecule that activate the aryl hydrocarbon receptor (AhR) signaling pathway - cell viability counter screen (AID 743086); conditions: HepG2-AhR-luc viability, CellTiter-Fluor, 24 h; series mostly up to 70.3 µM; also: nearly all actives have a fitted effect of over 45% in size; also: potency is read from the fitted curve at half-maximal effect
Method in brief: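 Cytotoxicity counter screen: CellTiter-Fluor signal (30 min, 37 C) in 4000 HepG2 cells/well carrying the DRE-luciferase reporter, following 24 h compound exposure at 37 C.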

[12] = qHTS assay for small molecule agonists of the antioxidant response element (ARE) signaling pathway - cell viability counter screen (AID 743203; calls by dose curve; also: nearly all actives have a fitted effect of over 55% in size; also: potency is read from the fitted curve at half-maximal effect); conditions: ARE-bla HepG2 viability, CellTiter-Glo luminescence, 16 h; series mostly up to 73.3 µM
Method in brief: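 Cells (ARE-bla HepG2, 2,000/well) receive DMSO-dissolved compounds after a 5 hrs rest. Plates incubate 16 hrs at 37C/5% CO2. CellTiter-Glo luminescence is then recorded after 30 min at room temperature.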

[13] = qHTS assay to identify small molecule antagonists of the peroxisome proliferator-activated receptor delta (PPARd) signaling pathway - cell viability counter screen (AID 743213); conditions: PPARd-bla HEK293H viability, CellTiter-Glo luminescence, 17 h; series mostly up to 62 µM; also: nearly all actives have a fitted effect of over 50% in size; also: potency is read from the fitted curve at half-maximal effect
Method in brief: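 HEK293H cells with the PPARd UAS-bla reporter, co-treated 17 h at 37 C with compounds and L165041 (300 nM final), were lysed with CellTiter-Glo. Luminescence indicated viable cell content.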

[14] = qHTS assay for small molecule agonists of the antioxidant response element (ARE) signaling pathway (AID 743202; active = well fitted activation curve with a large enough effect in the signal ratio in the repeat runs, not every such curve was filed as active; the % refers to the signal ratio; also: potency is read from the fitted curve at half-maximal effect); conditions: HepG2 ARE-bla reporter, beta-lactamase FRET, 16 h; series mostly up to 73.3 µM
Method in brief: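 Quantitative high-throughput format in HepG2 cells bearing an integrated ARE-beta-lactamase reporter. Compound exposure lasted 16 h at 37 C, and fluorescence was read 2 h after adding LiveBLAzer B/G substrate at room temperature.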

[15] = qHTS assay for small molecule activators of the heat shock response signaling pathway (AID 743210; active = well fitted activation curve with a large enough effect in the signal ratio in the repeat runs, with a control signal flat, not every such curve was filed as active; the % refers to the signal ratio;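 also: HeLa cells with beta-lactamase reporter driven by heat shock elements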); conditions: HeLa HSE-bla reporter, beta-lactamase ratio, 5 h; series mostly up to 62.6 µM
Method in brief: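 HeLa HSE-bla cells, overnight plating; cpd in DMSO 5 h, 37 C; LiveBLAzer B/G FRET substrate 2.5 h RT; fluorescence intensity read.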

[16] = qHTS assay to identify small molecule agonists of the farnesoid-X-receptor (FXR) signaling pathway - cell viability counter screen (AID 743218); conditions: FXR-bla HEK293T viability, CellTiter-Glo luminescence, 16 h; series mostly up to 62.6 µM; also: nearly all actives have a fitted effect of over 45% in size; also: potency is read from the fitted curve at half-maximal effect
Method in brief: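 In GeneBLAzer FXR-UAS-bla HEK 293T cells, compounds act for 16 h at 37 C. Cell viability is then scored in the reporter wells by CellTiter-Glo, 30 min at RT, luminescence.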

[17] = target: Vitamin D3 receptor (Homo sapiens) (UniProt P11473); test: qHTS assay to identify small molecule agonists of the vitamin D receptor (VDR) signaling pathway (AID 743222; calls by dose curve); conditions: HEK293T VDR-UAS-bla, beta-lactamase FRET ratio, 16 h; series mostly up to 63.5 µM
Method in brief: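 Agonist activity measured in VDR-bla reporter cells. Exposure 16 h, 37C, 5% CO2; detection by B/G FRET substrate, 2 h RT.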

[18] = qHTS assay to identify small molecule agonists of the peroxisome proliferator-activated receptor delta (PPARd) signaling pathway - cell viability counter screen (AID 743211); conditions: PPARd-bla HEK293H viability, CellTiter-Glo luminescence, 17 h; series mostly up to 62.6 µM; also: nearly all actives have a fitted effect of over 55% in size; also: potency is read from the fitted curve at half-maximal effect
Method in brief: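 Tox21 library compounds, delivered in DMSO, were incubated 17 h with PPARd-bla HEK293H cells; cytotoxicity was taken from CellTiter-Glo luminescence read 30 min after reagent addition.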

[19] = target: Bile acid receptor (Homo sapiens) (UniProt Q96RI1); test: qHTS assay to identify small molecule antagonists of the farnesoid-X-receptor (FXR) signaling pathway (AID 743217; active = well fitted inhibition curve with a large enough effect in the signal ratio in the repeat runs, not every such curve was filed as active; the % refers to the signal ratio; also: potency is read from the fitted curve at half-maximal effect); conditions: HEK293T FXR-UAS-bla, beta-lactamase ratio, CDCA-stimulated, 16 h; series mostly up to 62.6 µM
Method in brief: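 Beta-lactamase reporter under UAS control in HEK 293T cells; compound exposure 16 h at 37 °C in the presence of chenodeoxycholic acid (50 uM final); signal from B/G FRET substrate after 2 h at room temperature.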

[20] = target: Peroxisome proliferator-activated receptor gamma (Homo sapiens) (UniProt P37231); test: qHTS assay to identify small molecule antagonists of the peroxisome proliferator-activated receptor gamma (PPARg) signaling pathway (AID 743191; calls by dose curve; also: nearly all actives have a fitted effect of over 30% in size; also: potency is read from the fitted curve at half-maximal effect); conditions: HEK293H PPARg-UAS-bla, beta-lactamase ratio, antagonist, 17 h; series mostly up to 62.6 µM
Method in brief: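 Beta-lactamase reporter under UAS control in HEK293H PPARg-bla cells; compound treatment 17 h at 37C. Read-out: fluorescence intensity after 1 h room-temperature incubation with LiveBLAzer B/G FRET substrate.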

Chain of Vitamin D3 receptor (Homo sapiens) (P11473 whole entry, looked up): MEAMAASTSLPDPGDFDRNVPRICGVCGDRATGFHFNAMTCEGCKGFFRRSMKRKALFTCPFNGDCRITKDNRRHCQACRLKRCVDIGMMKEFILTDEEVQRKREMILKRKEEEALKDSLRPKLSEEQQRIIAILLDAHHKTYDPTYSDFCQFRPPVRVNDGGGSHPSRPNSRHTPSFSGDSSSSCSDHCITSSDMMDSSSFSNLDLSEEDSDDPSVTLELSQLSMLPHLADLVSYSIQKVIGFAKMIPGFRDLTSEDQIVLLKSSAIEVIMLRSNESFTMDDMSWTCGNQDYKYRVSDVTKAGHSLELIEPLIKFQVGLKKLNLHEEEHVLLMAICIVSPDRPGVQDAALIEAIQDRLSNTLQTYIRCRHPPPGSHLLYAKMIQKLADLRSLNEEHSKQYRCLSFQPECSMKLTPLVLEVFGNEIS
Chain of Peroxisome proliferator-activated receptor gamma (Homo sapiens) (P37231 whole entry, looked up): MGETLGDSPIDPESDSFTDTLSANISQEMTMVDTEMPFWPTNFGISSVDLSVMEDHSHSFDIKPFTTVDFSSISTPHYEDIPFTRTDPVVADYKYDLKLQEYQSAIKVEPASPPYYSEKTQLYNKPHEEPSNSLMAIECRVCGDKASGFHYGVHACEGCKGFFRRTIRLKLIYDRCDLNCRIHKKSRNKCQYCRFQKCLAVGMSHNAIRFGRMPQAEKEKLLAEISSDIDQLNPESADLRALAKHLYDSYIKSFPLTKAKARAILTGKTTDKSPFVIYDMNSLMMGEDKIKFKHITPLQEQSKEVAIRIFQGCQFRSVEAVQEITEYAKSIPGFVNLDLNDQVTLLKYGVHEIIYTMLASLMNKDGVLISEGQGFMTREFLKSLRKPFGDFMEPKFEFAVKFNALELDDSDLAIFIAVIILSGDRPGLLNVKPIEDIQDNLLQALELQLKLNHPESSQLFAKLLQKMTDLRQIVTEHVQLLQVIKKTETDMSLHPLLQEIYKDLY
Chain of Peroxisome proliferator-activated receptor delta (Homo sapiens) (Q03181 whole entry, looked up): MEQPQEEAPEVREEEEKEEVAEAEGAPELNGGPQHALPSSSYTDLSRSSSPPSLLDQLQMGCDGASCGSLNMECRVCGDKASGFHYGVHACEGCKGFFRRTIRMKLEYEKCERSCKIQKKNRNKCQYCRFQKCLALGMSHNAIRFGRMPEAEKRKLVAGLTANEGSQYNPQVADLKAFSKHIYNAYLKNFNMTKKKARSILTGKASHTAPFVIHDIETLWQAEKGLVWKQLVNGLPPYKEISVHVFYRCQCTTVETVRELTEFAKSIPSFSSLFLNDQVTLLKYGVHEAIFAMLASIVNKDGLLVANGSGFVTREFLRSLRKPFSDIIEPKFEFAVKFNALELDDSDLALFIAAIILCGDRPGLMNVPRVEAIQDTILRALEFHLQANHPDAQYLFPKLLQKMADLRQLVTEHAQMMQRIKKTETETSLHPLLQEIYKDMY
Chain of Bile acid receptor (Homo sapiens) (Q96RI1 whole entry, looked up): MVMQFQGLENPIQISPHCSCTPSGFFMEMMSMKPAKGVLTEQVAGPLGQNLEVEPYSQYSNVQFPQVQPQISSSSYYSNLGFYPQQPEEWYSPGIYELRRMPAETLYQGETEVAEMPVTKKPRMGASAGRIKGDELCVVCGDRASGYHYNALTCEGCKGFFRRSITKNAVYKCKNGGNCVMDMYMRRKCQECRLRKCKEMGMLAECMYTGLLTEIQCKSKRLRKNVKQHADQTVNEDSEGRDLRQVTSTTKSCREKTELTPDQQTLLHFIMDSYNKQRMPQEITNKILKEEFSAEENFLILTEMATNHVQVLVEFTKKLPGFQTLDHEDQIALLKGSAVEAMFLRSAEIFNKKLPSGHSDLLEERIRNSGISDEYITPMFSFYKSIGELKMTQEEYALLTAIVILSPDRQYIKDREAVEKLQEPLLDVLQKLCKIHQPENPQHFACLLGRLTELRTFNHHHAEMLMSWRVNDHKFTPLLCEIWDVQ
Chain of Aryl hydrocarbon receptor (Homo sapiens) (P35869 whole entry, looked up): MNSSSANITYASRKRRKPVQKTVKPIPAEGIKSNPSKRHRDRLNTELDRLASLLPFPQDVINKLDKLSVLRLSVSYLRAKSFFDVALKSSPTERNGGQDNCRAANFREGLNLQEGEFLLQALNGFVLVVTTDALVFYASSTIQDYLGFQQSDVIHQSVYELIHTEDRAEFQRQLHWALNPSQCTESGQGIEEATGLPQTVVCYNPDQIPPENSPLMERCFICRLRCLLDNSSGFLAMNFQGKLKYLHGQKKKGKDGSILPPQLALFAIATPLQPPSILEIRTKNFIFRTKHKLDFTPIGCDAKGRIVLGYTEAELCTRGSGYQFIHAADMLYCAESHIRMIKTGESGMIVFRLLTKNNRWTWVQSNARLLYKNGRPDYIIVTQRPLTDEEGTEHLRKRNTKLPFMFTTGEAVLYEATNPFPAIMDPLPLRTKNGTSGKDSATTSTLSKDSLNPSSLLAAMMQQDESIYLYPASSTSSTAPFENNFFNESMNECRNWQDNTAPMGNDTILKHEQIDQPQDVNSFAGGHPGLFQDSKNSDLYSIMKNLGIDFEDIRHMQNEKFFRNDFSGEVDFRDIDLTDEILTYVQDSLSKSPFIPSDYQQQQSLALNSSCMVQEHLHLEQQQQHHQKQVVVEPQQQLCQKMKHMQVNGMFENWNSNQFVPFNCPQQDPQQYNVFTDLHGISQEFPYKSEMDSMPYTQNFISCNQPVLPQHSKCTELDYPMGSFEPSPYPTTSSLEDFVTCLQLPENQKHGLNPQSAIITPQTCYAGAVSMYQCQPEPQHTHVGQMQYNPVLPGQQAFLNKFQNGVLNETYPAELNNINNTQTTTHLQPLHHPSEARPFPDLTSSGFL

SMILES	Potency [1]	Potency [2]	Potency [3]	Potency [4]	Potency [5]	Potency [6]	Potency [7]	Potency [8]	Potency [9]	Potency [10]	Potency [11]	Potency [12]	Potency [13]	Potency [14]	Potency [15]	Potency [16]	Potency [17]	Potency [18]	Potency [19]	Potency [20]
C=CC(=O)Nc1cc2c(Nc3ccc(F)c(Cl)c3)ncnc2cc1OCCCN1CCOCC1	inactive	inactive	29.8 µM (active)	inactive	inactive	inactive	inactive	inactive	inactive	inactive										
c1ccc(C(O[C@@H]2CCCN(CCc3ccc4c(c3)OCO4)C2)c2ccccc2)cc1			inactive	inactive	inactive			inactive			inactive	61.1 µM (active)	inactive							
C#C[C@]1(OC(C)=O)CC[C@H]2[C@@H]3CCC4=C[C@@H](OC(C)=O)CC[C@@H]4[C@H]3CC[C@@]21C		inactive	inactive	inactive	inactive			inactive		inactive	inactive	inactive	inactive	26.6 µM (active)	inactive	inactive	inactive			
O=C1NC(=O)[C@@H]2CC=CC[C@H]12			inactive	inactive			inactive	inactive	inactive		inactive	inactive	inactive		inactive	21.9 µM (active)	inactive	inactive	inactive	
O=C1c2ccccc2C(=O)N1SC1CCCCC1			54.9 µM (active)	54.9 µM (active)			inactive	inactive		54.9 µM (active)	inactive	48.5 µM (active) and 34.4 µM (active)				inactive		48.9 µM (active) and 49 µM (active)		
CC1(C)CC(O)CC(C)(C)N1		inactive		inactive	inactive			inactive		inactive	inactive	inactive		inactive		inactive	inactive	inactive		
Cc1cc(C(C)(C)C)c(O)c(C)c1Cn1c(=O)n(Cc2c(C)cc(C(C)(C)C)c(O)c2C)c(=O)n(Cc2c(C)cc(C(C)(C)C)c(O)c2C)c1=O		inactive	inactive	inactive	inactive	inactive	inactive	inactive	inactive	inactive	inactive	inactive	inactive	inactive					19.5 µM (active)	
Clc1nnc(Cl)c2ccccc12		inactive	inactive		inactive	inactive		inactive	inactive	inactive	inactive	inactive	inactive			inactive	inactive	inactive		
CCCCCCCCCCC[C@@H](C[C@@H]1OC(=O)[C@H]1CCCCCC)OC(=O)[C@H](CC(C)C)NC=O		inactive	inactive	inactive	inactive				inactive		inactive	inactive	inactive			inactive				
CCOC(=O)Cn1cccc1-c1nc(-c2ccc(OC)cc2)c(-c2ccc(OC)cc2)s1		inactive	inactive	inactive				inactive	inactive	inactive	inactive	inactive	inactive	7.5 µM (active)				inactive		
CCCCCCCCCCCCCCCC[N+](C)(C)CC				39 µM (active) and 23.7 µM (active)			inactive	43.8 µM (active) and 29.8 µM (active)		21.9 µM (active)	18.8 µM (active) and 48.7 µM (active)	54.6 µM (active)	17.4 µM (active) and 21.1 µM (active)			31 µM (active) and 29.8 µM (active)		21.9 µM (active) and 29.8 µM (active)		23.7 µM (active)
C=CCn1c(=O)n(CC=C)c(=O)n(CC=C)c1=O		inactive	inactive	inactive	inactive	inactive		inactive	inactive	inactive	inactive	inactive	inactive	inactive		inactive	inactive	inactive		
O=C(/C=C/c1ccc(O)c(O)c1)O[C@@H](C(=O)O)[C@@H](OC(=O)/C=C/c1ccc(O)c(O)c1)C(=O)O		inactive	inactive	inactive		inactive	inactive	inactive	inactive	inactive	inactive					inactive		inactive	inactive	inactive
COc1cc(/C=C/c2ccccc2)oc(=O)c1				inactive		inactive		inactive	inactive	inactive	inactive				inactive	inactive		inactive		inactive
Cc1nc2n(c(=O)c1CCN1CCC(c3noc4cc(F)ccc34)CC1)CCCC2			inactive	inactive	inactive			inactive		inactive	inactive	inactive	inactive		inactive	inactive	inactive	inactive		
Cc1cccc(C(=O)O)c1O		inactive	inactive		inactive	inactive	inactive	inactive	inactive	inactive	inactive	inactive	inactive			inactive	inactive	inactive	inactive	
O=c1oc2cc(O)ccc2c2oc3cc(O)ccc3c12				inactive				inactive		inactive	inactive	inactive	inactive	20.8 µM (active)		inactive		inactive		
C[C@H]1NCc2cc(-c3ccc4c(=O)c(C(=O)O)cn(C5CC5)c4c3OC(F)F)ccc21		inactive	inactive		inactive	inactive		inactive	inactive	inactive	inactive	inactive		inactive		inactive		inactive		
C=C(C)C(=O)OCCCCCCCCCC		inactive	inactive	inactive				inactive	inactive	44 µM (active)	inactive	inactive	39.2 µM (active)	inactive					inactive	inactive
